Data: PubChem BioAssay AID504660 (National Center for Advancing Translational Sciences (NCATS), 2011)
The campaign covered roughly 360,000 compounds. About 3,700 (1%) were called active. This is one part of a sample in which actives are shown more often than they occur. Cut-off read from the data, not from the text of the source: active = activation above about 30%; inactive = the rest.

These molecules were tested against D(1A) dopamine receptor (Homo sapiens) (UniProt P21728) (assay: Allosteric Agonists of the Human D1 Dopamine Receptor: qHTS). Settings: HEK293 T-REx D1 cells, calcium flux, agonist mode; at 2 µM; hits give high values.
D(1A) dopamine receptor (Homo sapiens), sequence (P21728 whole entry, looked up): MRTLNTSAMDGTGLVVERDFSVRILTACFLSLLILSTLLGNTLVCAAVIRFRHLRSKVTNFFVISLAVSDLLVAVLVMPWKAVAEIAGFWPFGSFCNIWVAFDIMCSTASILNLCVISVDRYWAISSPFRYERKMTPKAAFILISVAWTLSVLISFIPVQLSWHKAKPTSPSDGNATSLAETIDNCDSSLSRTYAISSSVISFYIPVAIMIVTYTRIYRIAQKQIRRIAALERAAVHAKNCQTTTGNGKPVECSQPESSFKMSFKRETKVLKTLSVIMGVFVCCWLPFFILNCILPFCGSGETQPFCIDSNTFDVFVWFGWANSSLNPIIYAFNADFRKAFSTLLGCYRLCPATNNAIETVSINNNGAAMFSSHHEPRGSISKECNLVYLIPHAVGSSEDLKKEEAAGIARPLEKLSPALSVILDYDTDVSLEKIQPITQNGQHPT
In short: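 Inducible HEK293 T-REx D1 cells, force-coupled to calcium signalling, were plated at 4000 cells/well with tetracycline and held overnight at 30 C. After no-wash calcium dye loading, compound-evoked calcium rise over 180 s flagged agonists.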
Note: 0% is about no effect.

Row | Compound | activation
1 | Cc1oc(C)c2c(=O)cc(-c3ccc4c(c3)OCO4)cc(OC(=O)c3ccc(Cl)cc3)c12 | 5.82% (inactive)
2 | Cc1cc(C)cc(NS(=O)(=O)c2ccc(-c3cc(C)no3)s2)c1 | 1.79% (inactive)
3 | Cc1ccc(O)c(NC(=S)NC(=O)COc2ccc(Br)cc2)c1 | 54.2% (active)
4 | Cn1c(=O)[nH]c(=O)c2c1nc(NCCc1ccccc1)n2Cc1ccc(F)cc1 | -2.2% (inactive)
5 | CCc1ccc2nc(N(CCCN(C)C)C(=O)c3ccc4c(c3)OCCO4)sc2c1 | 53.9% (active)
6 | CCC(C(=O)Nc1ccc(C(C)C)cc1)c1ccccc1 (stereo not drawn) | 75.7% (active)
7 | CCOc1ccc(S(=O)(=O)Nc2cccc(C(=O)NCC3(N4CCCCC4)CCCCC3)c2)cc1 | 5.67% (inactive)
8 | CCCCC(=O)OC1=CN(Cc2ccccc2)S(=O)(=O)c2ccccc21 | 43.4% (active)
9 | O=C(c1cccnc1)N1CCN(S(=O)(=O)c2cccs2)CC1 | 1.36% (inactive)
10 | CCN(Cc1ccccc1)C(=O)Cc1ccc(OC)c(S(=O)(=O)N2CCOCC2)c1 | 3.33% (inactive)
11 | CCOc1ccc(/C=C(\C#N)c2nc3ccccc3c(=O)[nH]2)cc1OC | 3.27% (inactive)
12 | Nc1c(C(=O)c2cccs2)sc2nsc(SCCN3CCCCC3)c12 | 257% (active)
13 | COc1cc(NC(=O)c2ccccc2NS(=O)(=O)c2ccc(Cl)s2)cc(OC)c1 | 32.7% (active)
14 | N#C/C(=C/c1ccc(N2CCOCC2)o1)C(=O)N1CCOCC1 | 51.4% (active)
15 | CCCCOC(=O)/C(C#N)=C/c1ccc(-c2cccc(C(F)(F)F)c2)o1 | 6.87% (inactive)
16 | CCOC(=O)N1CCc2c(sc3c2c(=O)n(-c2ccc(CC)cc2)c(=O)n3C)C1 | -0.644% (inactive)
17 | NC(=O)C1=C[C@H](c2csc3ccccc23)C[C@H](OCc2ccc(CO)cc2)O1 | 203% (active)
18 | C=CCOc1cccc(C2C(C(=O)c3ccc(C)o3)=C(O)C(=O)N2c2nnc(C)s2)c1 (stereo not drawn) | 29.7% (inactive)
19 | CC1Cc2cc(S(=O)(=O)CCC(=O)NCc3ccc(Cl)cc3)ccc2N1C(=O)C1CC1 (stereo not drawn) | 14% (inactive)
20 | COCCN(Cc1ccccc1)C(=O)Cc1ccc(S(=O)(=O)N2CCOCC2)s1 | 134% (active)

Row | Compound | activation
21 | Cc1ccccc1NC(=O)CSC1=NCCN1 | 1.9% (inactive)
22 | CCOc1ccccc1NC(=O)Cn1c(=O)n(Cc2ccco2)c(=O)c2sc3ccccc3c21 | 0.44% (inactive)
23 | Cc1cccc(NC(=O)N2CCCCCC2)c1C | 0.571% (inactive)
24 | O=C(NCCc1c[nH]c2ccccc12)c1cc2ccccc2oc1=O | 4.67% (inactive)
25 | O=C(O)CCS(=O)(=O)c1ccc(-c2ccccc2)cc1 | -0.731% (inactive)
26 | CC(=O)c1ccc(NC(=O)c2nc(-c3ccc(C)cc3)n3c2CCCCC3)cc1 | 2.3% (inactive)
27 | CCC(=O)N1c2ccccc2CC1C(=O)N1CCN(c2cccc(OC)c2)CC1 (stereo not drawn) | -0.217% (inactive)
28 | CC(NC(=O)Cn1cc(C(F)(F)F)cc(Cl)c1=O)c1ccccc1 (stereo not drawn) | -0.532% (inactive)
29 | Cc1ccccc1S(=O)(=O)N1[C@@H](c2cccc(Cl)c2)C(C(=O)O)=CC[C@H]1c1ccc(Cl)cc1 | 2.18% (inactive)
30 | CCOc1ccc(C(=O)Nc2nccs2)cc1[N+](=O)[O-] | 6.87% (inactive)
31 | CCCn1c(=O)c(-c2ccccc2)c(O)c2ccccc21 | 0.534% (inactive)
32 | O=S(=O)(c1ccc2c(c1)OCCCO2)N1CCN(S(=O)(=O)c2c(F)cccc2F)CC1 | 7.42% (inactive)
33 | Cc1ccc(NC(=O)CSc2nc3c(c(=O)[nH]2)CN(Cc2ccc4c(c2)OCO4)CC3)cc1C | 2.15% (inactive)
34 | COc1ccc(-n2c(=O)c3sc4ccccc4c3n(CC(=O)Nc3cccc(C)c3)c2=O)cc1 | 8.8% (inactive)
35 | COc1ccccc1-c1noc(-c2ccc(NCc3ccccc3)c([N+](=O)[O-])c2)n1 | -1.19% (inactive)
36 | CCSc1nsc(NC(=O)Nc2cccc(C(C)=O)c2)n1 | 29.4% (inactive)
37 | Cc1cccc(Nc2cc(C)nc(-n3nc(C)cc3C)n2)c1 | -1.13% (inactive)
38 | COc1cccc(/C=C/C(=O)OCC(=O)N2CCCc3ccccc32)c1 | 9.89% (inactive)
39 | CCc1nn(CC(=O)N2CCN(c3cccc(C(F)(F)F)c3)CC2)c(=O)c2cc3occc3n12 | -1.81% (inactive)
40 | CCN(Cc1ccccc1)Cc1c(O)ccc2c(=O)c(-c3ccc(Cl)cc3Cl)coc12 | -1.31% (inactive)

Row | Compound | activation
41 | O=C(N/N=C/C=C/c1ccco1)c1cccs1 | 2.91% (inactive)
42 | OC(CNCC1CCCO1)Cn1c2ccc(Br)cc2c2cc(Br)ccc21 (stereo not drawn) | 38.5% (active)
43 | COCCNc1ncnc2c1c(-c1ccccc1)cn2-c1ccc(C)c(Cl)c1 | 2.02% (inactive)
44 | O=C(NCCc1ccc(Cl)cc1)c1ccc2c(c1)N(Cc1ccc(F)cc1)C(=O)CS2 | -1.03% (inactive)
45 | O=C(NCC(c1ccc2c(c1)OCO2)N1CCN(c2ccccc2)CC1)C(=O)Nc1ccccc1F (stereo not drawn) | 1.27% (inactive)
46 | COc1ccc(CCNCc2c(C(=O)O)c(C)n(Cc3cccc(C)c3)c2C)cc1OC | 1.85% (inactive)
47 | Cc1cccc(NC(=O)c2ccc3nc(C(C)C)oc3c2)c1C | 2.14% (inactive)
48 | Cc1c(C(=O)NCc2ccccc2Br)oc2ccc3c(c12)C(=O)CC(C)(C)O3 | 5.52% (inactive)
49 | CC1CN(C(=S)Nc2ccc(Br)cc2Cl)CC(C)O1 (stereo not drawn) | -0.955% (inactive)
50 | COc1cccc(CNCc2c(C(=O)O)n(Cc3ccc(C)cc3)c3cc(C)ccc23)c1OC | 0.928% (inactive)
51 | CCC1CCCCN1S(=O)(=O)c1ccc(NC(=O)c2cc(=O)c3ccccc3o2)cc1 (stereo not drawn) | 0.0446% (inactive)
52 | Cc1cc(C)cc(NC(=O)N(C)Cc2ccccc2)c1 | 2.04% (inactive)
53 | CCOc1cc(CNC(=O)c2sc3ncnc(N(C)C4CCCCC4)c3c2C)ccc1OC | 2.38% (inactive)
54 | CCOc1ccc(-n2c(SCC(=O)NCc3ccccc3)nc3n[nH]c(C)c3c2=N)cc1 | 1.25% (inactive)
55 | CCN(CC)c1ccc(NC(=O)CN2CCN(CC(=O)Nc3ccc(Cl)cc3)CC2)cc1 | 2.48% (inactive)
56 | CCOC(=O)/C(C#N)=C/c1ccc(N2CCN(Cc3ccccc3)CC2)cc1 | 46.5% (active)
57 | Cc1cccc(C(=O)Nc2ccc(-c3nc4ccccc4s3)c(C)c2)c1 | 6.34% (inactive)
58 | CN1CCN(C2(CNC(=O)COc3ccc(C(C)(C)C)cc3)CCCCC2)CC1 | 42.8% (active)
